Measurements published in PubChem BioAssay AID1251 (SRMLSC, 2008).
The whole screen tested about 200,000 compounds, of which about 720 (0.36%) were called active. What follows is part of a selection rich in actives, with near analogues and random picks from the rest. A number with no mark means an inactive call. Rule as the data show it: active = inhibition above about 30%; inactive = the rest, inconclusive results apart.

Assay: inhibitors of arbovirus infection in cells – cell-based, full library, 10K replicate subset, primary screen (AID 1251)
Settings: arbovirus infection cell-based antiviral screen, at 10 µM, active compounds read high

Row | SMILES | inhibition
1 | CC(=O)NC(NC(=S)Nc1c(C)n(C)n(-c2ccccc2)c1=O)C(Cl)(Cl)Cl (configuration not stated) | 7.15%
2 | CC(C)(C)C(=O)NCCCNc1ccc([N+](=O)[O-])cc1 | 1.95%
3 | CC(=O)Nc1ccc(NC(=O)COc2ccccc2C(=O)Nc2cccc(Cl)c2Cl)cc1 | 33.1% (active)
4 | Cc1nc(Nc2ccc(S(=O)(=O)N3CCCC3)cc2)c2nnn(Cc3ccccc3)c2n1 | -12.5%
5 | CCOC(=O)c1oc2ccccc2c1NC(=O)c1cccs1 | -1.76%
6 | CCOC(=O)c1ccccc1N1C(=O)C2Sc3[nH]c(=O)sc3C(/C=C/c3ccccc3)C2C1=O (configuration not stated) | -0.3%
7 | CCC(C)NCCOCCOc1ccc(Br)cc1C (configuration not stated) | -28.9%
8 | Cc1ccc(N2C(=O)C(CC(=O)Nc3cccc(F)c3)N(CCc3ccncc3)C2=O)cc1 (configuration not stated) | 7.79%
9 | Cc1ccc(Cl)c(NC(=O)CN2CCN(C=O)CC2)c1 | 5.23%
10 | Cc1ccc2nsnc2c1S(=O)(=O)N1CCCC1C(=O)O (configuration not stated) | 1.07%
11 | COCC(C)NCc1cc(Br)ccc1OC (configuration not stated) | 5.99%
12 | CCCn1c(N)c(C(=O)CSc2nc3ccccc3c(=O)n2-c2ccc(OC)cc2)c(=O)[nH]c1=O | 30.7% (active)
13 | Cc1ccc(N2CCN(C3=NC(=O)/C(=C\c4cccs4)S3)CC2)cc1 | 6.43%
14 | COC(=O)c1ccc(NC(=O)c2cc(Cl)ccc2OC)cc1 | -17.6%
15 | O=C(CNCc1ccc(F)cc1)Nc1ccccc1-c1ccccc1 | -16.4%
16 | CCSc1nnc(NC(=O)Cc2ccccc2OC)s1 | 3.03%
17 | CCOC(=O)Cn1c(N)c(C(=O)OC)sc1=S | 0.02%
18 | CN(C)CCCNC(=O)/C=C/c1ccc(OCc2c(F)cccc2Cl)cc1 | -27.3%
19 | COc1ccc2cc(CCl)c(Cl)nc2c1 | -7.11%

Row | SMILES | inhibition
20 | CCOc1ccc(Br)cc1S(=O)(=O)Nc1cccc(S(=O)(=O)N(CC)CC)c1 | 2.51%
21 | CCOC(=O)c1sc(=S)n2c1[nH]c(=O)c1ccc(C(=O)OC)cc12 | 32.4% (active)
22 | COc1ccc(CCn2ccc(O)c(Cc3ccc(Cl)cc3Cl)c2=O)cc1OC | 5.76%
23 | CCOc1cc(NC(=S)NCCCN(C)C)c(OCC)cc1NC(=O)C1CC1 | 5.58%
24 | CC(=O)c1cc(C#N)c(SCC(=O)C(C)(C)C)nc1C | -12.4%
25 | Cc1cc2ccccc2n1CCC(=O)O | 4.57%
26 | COc1ccc(CCCc2nnc(SCc3nc4ccccc4c(=O)[nH]3)n2C)cc1 | 31.9% (active)
27 | C/C(CCc1ccccc1)=N\NC(=O)c1ccc(CN2CCOCC2)cc1 | -3.19%
28 | CCCCCC(=O)NC(=S)NNC(=O)c1ccc([N+](=O)[O-])cc1 | -18%
29 | COc1ccccc1N1CCN(Cc2ccc(OC)c3ccccc23)CC1 | 31.9% (active)
30 | O=C(C1=C[C@H](C2CC2)C[C@H](OCc2ccc(CO)cc2)O1)N1CCN(Cc2ccccc2)CC1 | 4.26%
31 | CCOc1cc(CNCc2ccccn2)ccc1OCC(=O)NC(C)(C)C | -2.89%
32 | C=CCn1nc(-c2ccccc2)c2c(C)onc2c1=O | 4.65%
33 | COc1ccc(N2C(=O)C(CC(=O)Nc3ccccc3)N(Cc3ccc(OC)c(OC)c3)C2=O)cc1 (configuration not stated) | 0.98%
34 | CCn1c(Cc2ccccc2)nnc1SCc1nc2ccccc2c(=O)[nH]1 | 5.28%
35 | CC(=O)N1CCN(S(=O)(=O)c2c(F)cc(F)c(Cl)c2F)CC1 | 6.03%
36 | COc1cc(NS(=O)(=O)c2ccc(NC(=O)c3ccc(S(=O)(=O)N4CCCCC4)cc3)cc2)ncn1 | -0.14%
37 | O=C(CN(CC1CCCO1)C(=O)CNS(=O)(=O)c1ccc(F)cc1)NCc1ccco1 (configuration not stated) | 2.42%
